Here are results for 82 compounds from paper PMC4336329 (PLoS ONE, 2015).

The whole screen tested about 310,000 compounds, of which about 2,200 (0.71%) showed an effect of 50% or more. Effects have a minus sign here. For the sample, strong results were picked, then their nearest neighbours and some compounds at random.

human ether-à-go-go-related gene (hERG) potassium channel, sequence (Q12809 whole entry, looked up): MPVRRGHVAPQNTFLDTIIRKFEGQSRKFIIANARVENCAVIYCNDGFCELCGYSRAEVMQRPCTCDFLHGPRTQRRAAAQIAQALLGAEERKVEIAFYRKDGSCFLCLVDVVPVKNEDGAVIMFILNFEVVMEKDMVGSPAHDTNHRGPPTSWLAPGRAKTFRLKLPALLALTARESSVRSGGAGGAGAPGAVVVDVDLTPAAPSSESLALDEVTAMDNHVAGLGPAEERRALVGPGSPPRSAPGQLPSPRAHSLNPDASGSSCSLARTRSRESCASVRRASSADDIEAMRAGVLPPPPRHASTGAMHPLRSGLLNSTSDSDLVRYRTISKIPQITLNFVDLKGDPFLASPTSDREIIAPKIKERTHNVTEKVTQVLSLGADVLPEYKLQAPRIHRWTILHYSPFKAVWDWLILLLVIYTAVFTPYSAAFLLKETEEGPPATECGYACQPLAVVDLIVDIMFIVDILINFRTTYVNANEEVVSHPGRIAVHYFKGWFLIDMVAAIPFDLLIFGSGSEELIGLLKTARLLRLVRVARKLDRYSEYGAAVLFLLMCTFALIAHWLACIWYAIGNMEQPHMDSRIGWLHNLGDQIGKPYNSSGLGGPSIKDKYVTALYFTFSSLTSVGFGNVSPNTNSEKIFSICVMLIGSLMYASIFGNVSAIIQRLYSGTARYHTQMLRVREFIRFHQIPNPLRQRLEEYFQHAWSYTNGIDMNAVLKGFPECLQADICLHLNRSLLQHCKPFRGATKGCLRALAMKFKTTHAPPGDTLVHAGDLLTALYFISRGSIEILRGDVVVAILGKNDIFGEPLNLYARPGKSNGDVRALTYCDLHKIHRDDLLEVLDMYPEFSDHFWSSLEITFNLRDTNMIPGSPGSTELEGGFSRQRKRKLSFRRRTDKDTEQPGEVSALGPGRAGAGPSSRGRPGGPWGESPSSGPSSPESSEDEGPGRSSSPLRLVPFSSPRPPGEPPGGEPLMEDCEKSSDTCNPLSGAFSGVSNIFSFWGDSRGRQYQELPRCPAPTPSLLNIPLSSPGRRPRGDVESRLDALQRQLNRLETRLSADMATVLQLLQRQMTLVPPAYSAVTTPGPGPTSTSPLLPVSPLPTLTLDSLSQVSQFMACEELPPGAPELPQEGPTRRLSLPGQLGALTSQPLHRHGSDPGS

This test concerns the target human ether-à-go-go-related gene (hERG) potassium channel (human, UniProt Q12809). The experiment in a line: primary screen, population patch clamp on CHO cells stably expressing hERG; higher = less effect of the substance.
`Cc1ccc(S(=O)(=O)NCCC(=O)N2CCCCCCC2)cc1`: the “hERG current change (%, negative = inhibition) at 1uM” value is given as 22.3%.
For `Cc1cc(Cl)cc(Br)c1OCCCCn1cncn1` the value was -0.515%; for `O=C(c1ccco1)N1CCN(C(=O)C2CC(=O)N(c3ccccc3)C2)CC1` (stereo not shown), -1.56%; for `O=C(O)Cn1nc2c3c(cccc3c1=O)-c1ccccc1-2`, 8.49%.
For `COc1ccc(CN2CCC(CO)(Cc3ccccc3)CC2)cc1Cn1cccn1` the value was -55.9%.
For `Cc1cc(CN2CCC(n3nccc3NC(=O)c3ccccc3Cl)CC2)cc(C)c1O` the value was -64.4%; for `O=Nc1c(O)[nH]c2ccc(Cl)cc12`, 4.46%.
On to `Brc1cc2c(cc1Br)OCCOCCOCCOCCO2`, for which the “hERG current change (%, negative = inhibition) at 1uM” value amounted to -38.2%.
With `O=C(CSc1ncccn1)N1CCN(C(c2ccccc2)c2ccccc2)CC1`, the “hERG current change (%, negative = inhibition) at 1uM” value was 4.43%.
For `COc1ccc(CN2C3CCCC2CC(NC(=O)Nc2cccc(C)c2)C3)cc1` (stereo not shown) the value was -71.5%; for `Cl.c1ccc2c(c1)nc1n2CCN1CCN1CCCC1`, 18.3%.
For `CC(Oc1ccc(Cl)cc1)C(=O)OCC(=O)Nc1ncc(Cl)cc1Cl` (stereo not shown) the value was 3.29%.
`O=C(O)CCCN1C(=O)NC2NC(=O)NC21` (stereo not shown): the “hERG current change (%, negative = inhibition) at 1uM” value is recorded as 10.2%.
As for `CCN1CCN(c2ccc(S(=O)(=O)N3CCCCC3)cc2NC(=O)c2cc3ccccc3o2)CC1`, the “hERG current change (%, negative = inhibition) at 1uM” value turned out to be 0.811%.
As for `CCN1/C(=C/C=C/c2oc3ccc(-c4ccccc4)cc3[n+]2CC)Oc2ccc(-c3ccccc3)cc21.CCOS(=O)(=O)[O-]`, the “hERG current change (%, negative = inhibition) at 1uM” value is -2.56%.
For `Cl.Fc1ccc(C(OCCN2CCN(CCCc3ccccc3)CC2)c2ccc(F)cc2)cc1` the value was -71.3%; for `CCN(CC)c1nc2ccccc2c(N)c1-c1ccccc1.O=C(O)C(=O)O`, -53.9%; for `Cc1ccc(C)c2[nH]c(=O)c(CN(CCN3CCCC3)C(=O)Nc3ccc(F)cc3)cc12`, -76.6%.
Consider `O=C(c1cccn2c(=O)c3cc(Cl)ccc3nc12)N1CCN(Cc2ccc3c(c2)OCO3)CC1`, for which the “hERG current change (%, negative = inhibition) at 1uM” value is reported as -33.5%.
`CC(CCc1ccccc1)NCC(O)COc1ccccc1` (stereo not shown): the “hERG current change (%, negative = inhibition) at 1uM” value is on record as -6.95%.
In the case of `COc1ccc(C[C@H]2CN3C(=NC[C@H]3C)N2CCNC(=O)CCC2CCCCC2)cc1`, the “hERG current change (%, negative = inhibition) at 1uM” value is -51.9%.
In the case of `Cc1cc(Cn2nnc3ccccc32)c(O)c(C(C)(C)C)c1`, the “hERG current change (%, negative = inhibition) at 1uM” value is 23.6%.
To `CCC(=O)N1CCN(c2ccc(OC)cc2[N+](=O)[O-])CC1` belongs -0.687%; to `CN(C)S(=O)(=O)c1cccc(C(=O)N(Cc2ccc(F)cc2)Cc2ccco2)c1`, -14.6%; to `Cc1ccc(S(=O)(=O)N[C@@H](CC(C)C)C(=O)NCc2ccco2)cc1`, 3.58%.
To `O=C(c1ccco1)N1CCN(Cc2nnc(-c3cccc(Cl)c3)o2)CC1` belongs -13.8%; to `Cc1[nH]nc(NCCO)c1[N+](=O)[O-]`, -3.88%; to `N#Cc1c(N)n(CCOC(=O)c2cccc([N+](=O)[O-])c2)c2nc3ccccc3nc12`, 13.1%.
With `c1ccc([C@H]2CN3C(=N2)Sc2ccccc23)cc1`, the “hERG current change (%, negative = inhibition) at 1uM” value is given as 11%.
On to `CCOC(=O)c1cc2c(=O)n3ccccc3nc2n(CC2CCCO2)c1=NC(C)=O` (stereo not shown), for which the “hERG current change (%, negative = inhibition) at 1uM” value amounted to 16.6%.
To `COCCNC(=O)c1cc2c(=O)n3cccc(C)c3nc2n1C` belongs 22.6%; to `CSc1nnc2c3ccccc3n(Cc3ccccc3)c2n1`, 19.2%.
For `CCCCCC(=O)N1CCN(CCN=CC2=C(O)CC(c3ccc(OC)c(OC)c3)CC2=O)CC1` (stereo not shown) the value was -56.5%; for `CCn1c(=N)n(CC(O)COc2ccc(C)cc2)c2ccccc21.Cl` (stereo not shown), -16.8%; for `O=C(O)/C=C\C(=O)O.O=[N+]([O-])c1ccc2nc(N3CCNCC3)ccc2c1`, 1.34%.
Regarding `Cc1ccc(C)c(N2CCN(CCCNC(=O)Cn3cccc3C(=O)c3ccccc3C)CC2)c1`, the “hERG current change (%, negative = inhibition) at 1uM” value is reported as -22.1%.
For `COc1ccc(C2NN=C(c3ccc(C)cc3)S2)cc1OC` (stereo not shown) the value was 16.1%; for `Nc1nc(CN2CCN(c3ccccc3)CC2)nc(Nc2ccc(Cl)cc2)n1`, -44.8%; for `COc1ccc(N(CC(=O)NC2CC3CCC2C3)S(=O)(=O)c2ccc(C)c([N+](=O)[O-])c2)cc1` (stereo not shown), 10.2%.
For `COc1cccc(CN2CCCC(C(=O)c3ccc4c(c3)OCO4)C2)c1OC` (stereo not shown) the value was -25.3%.
For `C/C(=N/NC(=O)c1ccc(O)cc1)c1cccc([N+](=O)[O-])c1` the value was 9.78%; for `CCc1oc(C(=O)O)cc1COC`, -4.45%.
Take `CCCC(=O)Nn1cnc2c(c1=O)C1(CCCCC1)Cc1ccccc1-2`: the “hERG current change (%, negative = inhibition) at 1uM” value is on record as 7.68%.
To `CCc1ccc(-n2nc3cc(C)c(N)cc3n2)cc1` belongs 13.3%; to `CCCC(=O)Nc1nc2ccc(NC(=O)c3ccccc3F)cc2s1`, 14.1%; to `COc1ccc(NC(=O)Nc2cccc(OC)c2)cc1`, -2.63%.
Consider `Br.COc1ccc(C2=CSC3=NCCN23)cc1OC`, for which the “hERG current change (%, negative = inhibition) at 1uM” value turned out to be 7.66%.
For the compound `CCCNC(=O)c1ccc(N2CC3CC(C2)c2cccc(=O)n2C3)c(NC(=O)Nc2ccc(CC)cc2)c1` (stereo not shown), the “hERG current change (%, negative = inhibition) at 1uM” value is recorded as -56.1%.
Regarding `Cc1nonc1CC(=O)N1CCCC(C(=O)c2cccc(C(F)(F)F)c2)C1` (stereo not shown), the “hERG current change (%, negative = inhibition) at 1uM” value came out at -20.6%.
For `CCOc1cc(C2/C(=C(/O)c3ccc(OC(C)C)cc3)C(=O)C(=O)N2CCCOC)ccc1O` (stereo not shown) the value was 21.3%; for `OC(COCc1ccc(Cl)cc1)CN1CCN(CC(O)COCc2ccc(Cl)cc2)CC1` (stereo not shown), -67.5%; for `CC(C)(C)OC(=O)NCCCCCc1nnc(SCc2ccc(F)cc2)o1`, 3.71%.
Turning to `CCN1CCN(C(=O)/C(=C/c2cccs2)NC(=O)c2ccc(C)c(C)c2)CC1`, the “hERG current change (%, negative = inhibition) at 1uM” value is on record as -83.5%.
As to `CCCc1[nH]n(-c2nc3ccccc3s2)c(=O)c1C=NCCCOC`, the “hERG current change (%, negative = inhibition) at 1uM” value is -9.11%.
To `Cc1ccc(C(=O)N/C(=C/c2ccccc2F)C(=O)NCCCn2ccnc2)cc1` belongs -22.5%; to `CN(CCNC(=O)c1ccc(CS(=O)(=O)c2c(Cl)cccc2Cl)o1)CCc1ccccc1`, -50.4%.
For `COc1cccc(/C=C/C(=O)OCC(=O)Nc2cc(C(F)(F)F)ccc2Cl)c1` the value was 8.68%; for `CCOc1c(Br)cc(CNc2ncn[nH]2)cc1OC`, 9.07%.
For `COc1ccc(Cl)cc1NC(=O)CSc1nnc(Cc2cccn2C)n1-c1ccc(F)cc1` the value was 2.71%; for `CCC(=O)c1ccc(OCC(O)CN2CCN(c3ccc(F)cc3)CC2)cc1` (stereo not shown), -15.1%; for `O=C(c1ccccn1)C1CCCN(Cc2cn[nH]c2-c2cc3ccccc3o2)C1` (stereo not shown), -23.5%.
As for `COc1ccc(/C=C/C(=O)Oc2ccc(C)cc2)cc1`, the “hERG current change (%, negative = inhibition) at 1uM” value worked out at 1.29%.
For `CCCn1c(=NC(=O)c2ccco2)c(C(=O)OCC)cc2c(=O)n3ccccc3nc21` the value was -6.68%; for `COc1cc(Cl)c(C)cc1NC(=O)COc1ccccc1[N+](=O)[O-]`, -2.79%; for `c1ccc(CSc2nnc3ccc(-c4ccncc4)nn23)cc1`, -12%.
`CCN(CC)CCOC(=O)CCc1cccc2ccccc12.O=C(O)C(=O)O`: the “hERG current change (%, negative = inhibition) at 1uM” value is -3.77%.
For `CCn1c(SCC(=O)Nc2nc(C)c(C)s2)nnc1-c1cccs1` the value was -62.5%.
In the case of `CC(=O)Nc1ccc(NC(=O)C2CCN(C(=O)c3ccc([N+](=O)[O-])cc3)CC2)cc1`, the “hERG current change (%, negative = inhibition) at 1uM” value was found to be 22.3%.
For `O=C(O)C(=O)O.O=[N+]([O-])c1ccc(S(=O)(=O)N2CCN(C3CCN(Cc4ccccc4)CC3)CC2)cc1` the value was -78.1%; for `CCN(CC)CCSc1nc2ccccc2n1Cc1ccccc1.Cl`, -79%; for `Cl.N=c1n(CCN2CCOCC2)c2ccccc2n1CC(O)COc1ccccc1` (stereo not shown), -3.77%.
For `CCCCCCCN1C(N(C)C)=NC[C@@H]1Cc1ccccc1` the value was -69%; for `Cc1ccc(S(=O)(=O)N2CCC(C(=O)Nc3ncccc3O)CC2)cc1`, -13.8%.
On to `O=C(N/C(=C/c1cccc([N+](=O)[O-])c1)C(=O)N1CCCC1)c1ccccc1`, for which the “hERG current change (%, negative = inhibition) at 1uM” value is on record as -0.775%.
Regarding `Cl.OC(COCc1ccc(Cl)cc1)CN1CCCCC1` (stereo not shown), the “hERG current change (%, negative = inhibition) at 1uM” value was 0.152%.
To `COc1ccc(NC(=O)CN2CCN(S(=O)(=O)c3ccc(F)cc3)CC2)cc1Cl` belongs 7.03%.
To `Cc1cc(N2CCOCC2)n2cc(-c3ccccc3)nc2n1` belongs -14.6%; to `COc1ccc(C(=O)NCCc2ccccc2F)cc1OC1CCN(C(C)=O)CC1`, 12.5%; to `CS(=O)(=O)Nc1ccc(C(=O)N2CCN(c3ccccc3F)CC2)cc1`, -69.2%.
With `CCOc1ccc(CCNC(=O)c2cc3sccc3n2CC)cc1OCC`, the “hERG current change (%, negative = inhibition) at 1uM” value was 14.1%.
For `O=C(Cc1ccccc1[N+](=O)[O-])NCCc1ccc(F)cc1` the value was 11.3%; for `CCc1ccc(CNC(=O)CCCC(=O)n2nc(C)c3ccccc32)cc1`, 16.1%.
